# PubChem BioAssay (NCATS)
# Inconclusive results are not listed. Calls of active or inactive are those of the source. The call rests on the fitted dose curve; in most records, active means well fitted cell-killing curve with a large enough effect; inconclusive means small, poorly fitted or top-dose-only effect, or effect the other way; inactive means flat fitted curve, though single readings scatter.
# Tested on: Hek293T
# Experiment: Primary qHTS to identify gynecologic anti-cancer compounds using libraries of approved drugs and bioactive compounds (AID 1345084); further: nearly all actives have a fitted effect of over 55% in size
# Conditions: Gynecologic cancer cell panel viability, ATPlite luminescence, 48 h, control line for the selectivity index; series mostly up to 57.5 µM; activity change, negative = cytotoxicity: at the top concentration
# Outline: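 Cells, 1,000 per well, plated 16 h, then exposed 48 h at 37 C to compounds. Viability by ATPlite luminescence after 15 min at room temperature.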
# On the % scale 0 is the no-effect control and ±100 the full control effect; potency means the concentration at half of the fitted maximal effect.
Compound,Potency,"activity change, negative = cytotoxicity"
C=C1C(=O)O[C@@H]2C3C(=C(C)[C@@H](O)[C@@H](OC(=O)/C(=C/C)COC(C)=O)[C@@H]12)C(=O)[C@H]1O[C@@]31C (stereo partly drawn),7.94 µM (active),–
CCN1CCN(Cc2ccc(NC(=O)c3ccc(C)c(Oc4ccnc5[nH]ccc45)c3)cc2C(F)(F)F)CC1,–,-16.9% [at 38.5 µM] (inactive)
FC(F)(F)c1ccc(/C=C/c2nc(COc3ccc(CCCCn4ccnn4)cc3)co2)cc1,–,-41.8% (inactive)
COc1ccc(Oc2c(Cl)cnn(-c3cc(C)cc(C)c3)c2=O)cc1,–,-14.2% (inactive)
Cc1c(NC(=O)OCC2COCCN2)cn2ncnc(Nc3ccc4c(cnn4Cc4cccc(F)c4)c3)c12 (stereo not drawn),–,3.36% (inactive)
COc1cc(O)c2c(c1)/C=C/C[C@H](O)[C@H](O)C(=O)/C=C\C[C@H](C)OC2=O,15.8 µM (active),–
C/C=C/C=C/C=C/C(=O)O[C@@H]1C=C2COC(=O)[C@]2(O)[C@@]2(C)CCCC(C)(C)[C@H]12,–,-18.6% [at 25.3 µM] (inactive)
CNS(=O)(=O)c1ccccc1Nc1nc(Nc2ccc(N3CCN(C)CC3)cc2OC)ncc1Br,14.1 µM (active),–
CS/C=C/C(=O)O[C@@H]1CCC2=CC(=O)C(=C(C)C)C[C@]2(C)[C@H]1C,–,-28.9% [at 38.5 µM] (inactive)
CC(C)S(=O)(=O)NC[C@H](C)c1ccc(-c2ccc(CCNS(C)(=O)=O)cc2)cc1,8.91 µM (active),–
NCCOc1cc(C(=O)Nc2cc(OCCN)c3ccccc3n2)nc(C(=O)Nc2cc(OCCN)c3ccccc3n2)c1,–,-25.4% (inactive)
Cc1cc(-c2nc(-c3ccc(OC(F)(F)F)cc3)no2)nn1Cc1ccnc(N2CCN(C3CC3)CC2)c1,–,-33.8% (inactive)
C=C(NC(=O)C(=C)NC(=O)c1csc(C2=NC3c4csc(n4)C4NC(=O)c5csc(n5)C(C(C)(O)C(C)O)NC(=O)C5CSC(=N5)/C(=C/C)NC(=O)C(C(C)O)NC(=O)c5csc(n5)C3(CC2)NC(=O)C(C)NC(=O)C(=C)NC(=O)C(C)NC(=O)C(C(C)CC)NC2C=Cc3c(C(C)O)cc(nc3C2O)C(=O)OC4C)n1)C(N)=O (stereo not drawn),17.8 µM (active),–
